Source: PubChem BioAssay (National Center for Advancing Translational Sciences (NCATS))
AmpC detergent = qHTS Inhibitors of AmpC Beta-Lactamase (assay with detergent) | AID 485294, 2010 | 370,000 compounds, 0.041% hits | Potency, µM (top dose mostly 114 µM), inactives show at the top dose activity change, negative = inhibition, hits mostly inhibitors | AmpC hydrolysis of nitrocefin, absorbance 480 nm, 0.01% Triton | P00811;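 also: 0% = no-compound wells and -100% = no-enzyme wells; nearly all actives have a fitted effect of over 25% in size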
Target sequence (P00811 whole entry, looked up): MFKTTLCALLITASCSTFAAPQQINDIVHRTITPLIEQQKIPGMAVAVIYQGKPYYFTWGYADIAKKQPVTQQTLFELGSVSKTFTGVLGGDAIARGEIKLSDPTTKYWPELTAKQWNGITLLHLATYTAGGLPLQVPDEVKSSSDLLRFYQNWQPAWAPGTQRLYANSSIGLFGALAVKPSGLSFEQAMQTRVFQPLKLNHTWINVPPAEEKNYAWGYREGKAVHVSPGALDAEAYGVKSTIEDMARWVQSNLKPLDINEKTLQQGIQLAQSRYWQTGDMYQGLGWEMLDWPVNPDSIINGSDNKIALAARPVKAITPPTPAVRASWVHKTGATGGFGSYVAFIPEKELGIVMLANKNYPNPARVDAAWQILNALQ
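AmpC (5.3 nM in the dispensed reagent) in 20 mM phosphate pH 7.0 with 0.01% (detergent screen) or 0.0001% Triton X-100 was preincubated with compounds for 15 min at room temperature. Nitrocefin was then added from an 800 uM solution, and hydrolysis was followed at 480 nm.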
AmpC inh no detg = qHTS Inhibitors of AmpC Beta-Lactamase (assay without detergent); P00811; AmpC nitrocefin hydrolysis, absorbance 480 nm, 0.0001% Triton; Potency, µM (top dose mostly 57.1 µM), inactives show top-dose activity change, negative = inhibition, most hits filed as inhibitors; 330,000 compounds, 0.52% hits; AID 485341, 2010;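 also: plate controls were no compound for no effect and no enzyme for full effect; nearly all actives have a fitted effect of over 20% in size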
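20 mM phosphate pH 7.0 + 0.01% (detergent screen) or 0.0001% Triton X-100; 5.3 nM AmpC reagent; cpd preinc 15 min RT; nitrocefin (800 uM stock) to start; A480 q20 s × 4 min; Activity was normalised to no-enzyme and no-compound control wells.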
Pf growth 48h = Primary qHTS for delayed death inhibitors of the malarial parasite plastid, 48 hour incubation. Potency, µM (highest dose often 28.7 µM), inactives show at the top dose activity change, negative = inhibition, most hits filed as inhibitors. AID 504832, 2011. P. falciparum luciferase growth in erythrocytes, 48 h. 310,000 compounds, 5.9% hits; also: % is scaled to controls: 0 for no effect and ±100 for the full control effect
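Cell-based growth assay: transgenic P. falciparum expressing firefly luciferase, cultured in red cells within RPMI 1640 containing 0.5% w/v Albumax, 24 mM bicarbonate and gentamycin. A drop in luciferase activity indicates inhibition.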
SARS PLpro yeast = qHTS of Yeast-based Assay for SARS-CoV PLP; 330,000 compounds, 0.19% hits; Potency, µM (titrated, usually from 32.9 µM), inactives show at the top dose activity, positive = growth rescue, actives largely listed as activators; S. cerevisiae expressing SARS-CoV PLpro, growth rescue; calls by dose curve; also: 0% is about no effect; nearly all actives have a fitted effect of over 55% in size
Sm TGR inh = qHTS Assay for the Inhibitors of Schistosoma Mansoni Peroxiredoxins. purified TGR, DTNB reduction, TNB absorbance 405 nm. Potency, µM (series often up to 114 µM), without a hit: top-dose activity change, negative = inhibition, usual class: inhibitors. 360,000 compounds, 3% hits. AID 485364, 2010; also: % is scaled to controls: 0 for no effect and ±100 for the full control effect; nearly all actives have a fitted effect of over 60% in size
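TGR 20 nM + NADPH 100 uM (dispensed conc.), cpd preinc 15 min RT; start with NADPH (500 uM addition) then DTNB (15 mM addition). Kinetic TNB absorbance, 405 nm filter. Four-parameter Hill fit across titration.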
Pf growth 96h = Primary qHTS for delayed death inhibitors of the malarial parasite plastid, 96 hour incubation; Potency, µM (series often up to 28.7 µM), without a hit: at the top dose activity change, negative = inhibition, hits mostly inhibitors; P. falciparum luciferase reporter growth, 96 h; 320,000 compounds, 6.9% hits; AID 504834, 2011; also: % is scaled to controls: 0 for no effect and ±100 for the full control effect
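P. falciparum expressing integrated firefly luciferase, in erythrocytes at 2% hematocrit, 0.05% parasitemia, incubated with compounds 96 h at 37 C, 5% CO2. Growth inhibition read as loss of luminescence; two-generation exposure targets delayed-death apicoplast inhibitors.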
Numbers without * were called inactive; ? = inconclusive; nt = not tested or not shown; [ ] = another dose, or the depositor's remark. Compounds with a hit are over-represented: about 12% of the library has one in this group of screens. Unless noted, calls follow the shape of the dose curve; as a rule, active = well fitted curve in the direction sought with a large enough effect; inconclusive = small, poorly fitted or top-dose-only effect, or another doubt; inactive = no such curve, though single readings can be large; an effect the other way counts as inactive or inconclusive. Potency is read from the fitted curve at half-maximal effect.

SMILES | AmpC detergent | AmpC inh no detg | Pf growth 48h | SARS PLpro yeast | Sm TGR inh | Pf growth 96h
Cc1ccc(N(C(C)C(=O)N2CCOCC2)S(C)(=O)=O)cc1C (centres undefined) | -12% | -7% | ? | -1% | 4% | 9.3µM*
Cc1ccc(NC(=O)CCN2CCOCC2)cc1C | -8% | -1% | 19% | 12% | 0% | 0.93µM*
O=C(COC(=O)/C=C/c1ccc(Br)o1)NC1CCCCC1 | -11% | -24% | ? | -1% | 13µM* | -28%
Cc1cc(C)nc(SCC(=O)OCN2C(=O)c3ccccc3C2=O)n1 | 1% | -12% | 1.9µM* | -2% | 0% | -24%
COc1ccccc1-c1nnc(SCC(=O)NNC(=O)c2ccccc2F)n1C | -1% | -4% | 16% | -9% | 5% | 30%
CNC(=O)C(=O)Nc1ccc2c(c1)N(S(=O)(=O)c1cccs1)CCC2 | -17% | -31% | -25% | -3% | 1% | 12%
COc1ccc(NC(=O)CNC(c2ccccc2)c2ccccc2)cc1Cl | -7% | -31% | 0% | -8% | 1% | 0%
N#Cc1c(-n2ncnc2-c2ccc(Br)cc2)sc2c1CCCCC2 | 16% | nt | nt | nt | 5% | nt
O=C(CN1CCCCCC1)Nc1cccc2c1OCO2 | -11% | -23% | 5% | -4% | 0% | 1µM*
CCOP(=O)(OCC)C(Nc1cccc(C(F)(F)F)c1)c1ccc(C)cc1 (centres undefined) | -8% | 186% | 10µM* | -21% | -4% | ?
Cc1c(C(=O)c2ccccc2)c2ccccc2n1C | -5% | -26% | -3% | -6% | 3% | 0%
Cc1ccc(C)c(NC(=O)c2cc(-c3cccnc3)nc3ccccc23)c1 | -11% | -6% | 150% | -6% | 3% | 33%
COc1ccc2cc(CN(CC3COCCO3)S(=O)(=O)c3ccccc3)c(=O)[nH]c2c1 (centres undefined) | -12% | 32% | -16% | -11% | 0% | 13%[5.75 µM]
COc1ccc2[nH]c(-c3cccc(F)c3)cc(=O)c2c1 | ? | -12% | ? | -14% | -2% | 5.2µM*
O=C(COC(=O)/C=C/c1ccc(Br)o1)Nc1ccccc1F | -2% | -31% | 6% | 1% | 79µM* | 11%
Cc1[nH]nc2nc(SCC(=O)NCC3CCCO3)n(-c3ccc(Br)cc3)c(=N)c12 (centres undefined) | 3% | 57% | 10µM* | -2% | 0% | 40%
O=c1c2cc(N3CCOCC3)ccc2[nH]c(=S)n1CCCN1CCCCCC1 | -3% | 21% | ? | 3% | ? | 25%
CC(=O)N(C)c1ccc(N=Nc2c(C)[nH]n(-c3ccccc3)c2=O)cc1 | -16% | 99% | ? | -4% | -2% | 12µM*
O=C(O)CCc1ccc(-c2ccc(Br)cc2)n1CC(=O)O | -14% | -29% | 12% | 7% | ? | -10%
O=C(O)c1ccccc1C(=O)NCC(O)COc1ccc(Cl)cc1 (centres undefined) | 2% | -6% | 30% | 0% | 1% | 46%
Cc1cc(O)c(C)c(O)c1/C=N/NC(=O)c1cccnc1 | -11% | -10% | ? | 0% | -3% | 7%
CC1(C)CC(=O)C(N=Nc2cc(Cl)c(Cl)c(Cl)c2)=C(O)C1 | -5% | -38% | nt | -1% | -1% | 24%
Cc1ccsc1/C=N\NC(=O)Cn1nnc2ccccc21 | -11% | -26% | 37% | 8% | 1% | 300%
O=C(NCCc1ccccc1)c1ccccc1Cl | 0% | 0% | 100% | -9% | 11% | -24%
COc1ccc(CCNC(=O)c2cc(C(=O)c3cc(Cl)ccc3O)cn(CCc3ccc(OC)cc3)c2=O)cc1 | 2% | -29% | 1.7µM* | -22% | ? | 0.52µM*
SMILES | AmpC detergent | AmpC inh no detg | Pf growth 48h | SARS PLpro yeast | Sm TGR inh | Pf growth 96h
COc1ccccc1-c1cc(C(=O)Nc2cc(C)n(Cc3ccc(Cl)cc3)n2)no1 | 3% | -33% | 5.9µM* | 5% | 0% | 16%
COc1ccc(CSc2nc3ccccc3c(=O)n2CCCN2CCOCC2)cc1F | 0% | 224% | ? | -5% | 9% | 8.3µM*
COc1ccc(NC(=O)Nc2ccccc2SC)cc1 | -2% | -29% | 239% | -2% | -4% | 5.9µM*
Cc1ccc(S(=O)(=O)N/N=C/c2c[nH]c3ccccc23)cc1 | 4% | -24% | 280% | 0% | -15% | 67%
S=c1[nH]nc(-c2cccs2)n1/N=C/c1cn(-c2ccccc2)nc1-c1cccs1 | 2% | ? | 60% | 3% | 1% | 56%
Cc1ccc(-c2cc(-c3ccc4c(c3)NC(=O)CO4)nc3c2COc2ccccc2-3)cc1 | 3% | nt | nt | nt | 0% | nt
C/C(=N/NC(=O)c1cc2ccccc2cc1O)c1ccco1 | -1% | 25µM* | ? | 2% | -10% | 14%
CCC(C)NC(=O)CCC(=O)N1Cc2ccccc2Oc2ncccc21 (centres undefined) | 14% | nt | nt | nt | 31% | nt
O=C(CCCN1C(=O)c2ccccc2C1=O)N1CCc2ccccc2C1 | ? | 7% | 21% | -9% | -3% | 35%
Nc1ccc(Br)c2cccnc12 | 8% | -19% | 13% | 0% | 50µM* | 27%
CC(C)[C@@H](C(=O)NC1CC1)N1C(=O)N2CCc3c([nH]c4ccccc34)[C@@]2(C)C1=O | ? | 81% | ? | 7% | -8% | ?
O=C(NC(=S)Nc1ccc(CN2CCOCC2)cc1)c1ccc(-c2ccc(Cl)cc2)o1 | -2% | -16% | 5% | 1% | -28% | ?
